# According to PubChem BioAssay (EPA / NIEHS):
# Records with an inconclusive call do not appear. Active and inactive are the calls of the source. How the source made its calls, unless noted: active means hit-call score of the fitted dose curve at least 0.9, where 1 is the maximum; inactive means score below 0.9.
# Assays:
# [1] = target: Bile acid receptor (Homo sapiens) (UniProt Q96RI1); experiment: ATG_FXR_TRANS: Attagene TRANS-FACTORIAL HepG2 Assay for Farnesoid X Receptor (FXR) (AID 2282979; active means hit-call score of the fitted dose curve at least 0.9, where 1 is the maximum;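 further: hits raise reporter mRNA above DMSO so AC50 marks FXR activation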); details: HepG2 Attagene TRANS FXR-GAL4 reporter transcription
# Chain of Bile acid receptor (Homo sapiens) (Q96RI1 whole entry, looked up, the tested form may be a part): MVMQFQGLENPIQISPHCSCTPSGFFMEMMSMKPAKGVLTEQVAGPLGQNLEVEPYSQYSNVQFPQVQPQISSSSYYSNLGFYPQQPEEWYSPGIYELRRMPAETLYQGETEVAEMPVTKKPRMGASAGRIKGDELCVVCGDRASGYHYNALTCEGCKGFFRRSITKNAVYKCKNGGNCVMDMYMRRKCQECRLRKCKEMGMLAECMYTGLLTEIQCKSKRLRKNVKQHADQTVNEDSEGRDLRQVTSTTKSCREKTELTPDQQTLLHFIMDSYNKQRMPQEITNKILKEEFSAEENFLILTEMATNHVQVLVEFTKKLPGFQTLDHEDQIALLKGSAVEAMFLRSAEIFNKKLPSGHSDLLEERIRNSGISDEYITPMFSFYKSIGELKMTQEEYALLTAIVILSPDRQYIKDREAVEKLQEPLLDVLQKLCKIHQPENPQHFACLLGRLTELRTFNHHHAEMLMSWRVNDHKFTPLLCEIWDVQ
# Summary of the method: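 Transient transfection of HepG2 with multiplexed GAL4-UAS reporter units; exogenous FXR-GAL4 chimera. Dose 24 h → TriZol RNA → oligo(dT) RT → PCR, 6-FAM primer extension, HpaI cut → CE. Gain vs DMSO.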
# [2] = target: Oxysterols receptor LXR-beta (Homo sapiens) (UniProt P55055); experiment: ATG_LXRb_TRANS: Attagene TRANS-FACTORIAL HepG2 Assay for human Liver X Receptor beta (LXRb) (AID 2282981; active means hit-call score of the fitted dose curve at least 0.9, where 1 is the maximum); details: HepG2 Attagene TRANS GAL4-LXRb reporter, mRNA
# Chain of Oxysterols receptor LXR-beta (Homo sapiens) (P55055 whole entry, looked up, the tested form may be a part): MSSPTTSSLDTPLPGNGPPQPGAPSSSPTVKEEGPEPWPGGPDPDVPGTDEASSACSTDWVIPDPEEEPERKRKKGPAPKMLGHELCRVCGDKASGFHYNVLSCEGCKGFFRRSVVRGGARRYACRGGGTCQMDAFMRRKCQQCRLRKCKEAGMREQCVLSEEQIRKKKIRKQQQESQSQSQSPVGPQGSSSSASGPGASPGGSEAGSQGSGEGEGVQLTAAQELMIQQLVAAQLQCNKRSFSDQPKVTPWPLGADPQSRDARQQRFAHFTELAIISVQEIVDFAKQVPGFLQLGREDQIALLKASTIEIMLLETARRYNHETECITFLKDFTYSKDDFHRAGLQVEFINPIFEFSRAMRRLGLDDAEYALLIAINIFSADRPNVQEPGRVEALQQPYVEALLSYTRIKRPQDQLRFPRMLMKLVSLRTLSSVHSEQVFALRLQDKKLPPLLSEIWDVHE
# Summary of the method: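 HepG2 cells transiently transfected with multiple reporter transcription units carrying chimeric NR-Gal4 proteins acting on GAL4-UAS reporters; compound exposure 24 h. Reporter mRNA quantified by RT-PCR, 6-FAM labelling, HpaI digestion and capillary electrophoresis; gain of signal versus DMSO.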
# [3] = ATG_M_06_TRANS: Attagene TRANS-FACTORIAL HepG2 Assay for M06 Transcription Factor (Internal Marker) (AID 2282983; active means hit-call score of the fitted dose curve at least 0.9, where 1 is the maximum;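 further: reporter transcript level by RT-PCR then capillary electrophoresis fluorescence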); details: HepG2 Attagene TRANS M06 internal marker reporter
# Summary of the method: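 Transfect HepG2 with MRTUs → dose compounds 24 h → isolate RNA, oligo(dT) RT → PCR with reporter primers → 6-FAM primer extension → HpaI digest → CE fragment analysis. Positive direction vs DMSO.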
# [4] = ATG_M_32_TRANS: Attagene TRANS-FACTORIAL HepG2 Assay for M32 Transcription Factor (Internal Marker) (AID 2282984; active means hit-call score of the fitted dose curve at least 0.9, where 1 is the maximum;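 further: transcript level of a background control reporter unit measured by RT-PCR and capillary electrophoresis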); details: HepG2 Attagene TRANS M32 internal marker reporter
# Summary of the method: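 HepG2 cells transiently transfected with multiple GAL4-UAS reporter transcription units, dosed for 24 hours; reporter mRNA quantified by RT-PCR, 6-FAM primer extension, HpaI digestion and capillary electrophoresis. Gain-of-signal fitted versus DMSO baseline; internal background-control marker.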
# [5] = target: Nuclear receptor subfamily 4 group A member 2 (Homo sapiens) (UniProt P43354); experiment: ATG_NURR1_TRANS: Attagene TRANS-FACTORIAL HepG2 Assay for human Nuclear Receptor Related Protein 1 (NURR1) (AID 2282985; active means hit-call score of the fitted dose curve at least 0.9, where 1 is the maximum); details: HepG2 Attagene TRANS reporter, mRNA readout
# Chain of Nuclear receptor subfamily 4 group A member 2 (Homo sapiens) (P43354 whole entry, looked up, the tested form may be a part): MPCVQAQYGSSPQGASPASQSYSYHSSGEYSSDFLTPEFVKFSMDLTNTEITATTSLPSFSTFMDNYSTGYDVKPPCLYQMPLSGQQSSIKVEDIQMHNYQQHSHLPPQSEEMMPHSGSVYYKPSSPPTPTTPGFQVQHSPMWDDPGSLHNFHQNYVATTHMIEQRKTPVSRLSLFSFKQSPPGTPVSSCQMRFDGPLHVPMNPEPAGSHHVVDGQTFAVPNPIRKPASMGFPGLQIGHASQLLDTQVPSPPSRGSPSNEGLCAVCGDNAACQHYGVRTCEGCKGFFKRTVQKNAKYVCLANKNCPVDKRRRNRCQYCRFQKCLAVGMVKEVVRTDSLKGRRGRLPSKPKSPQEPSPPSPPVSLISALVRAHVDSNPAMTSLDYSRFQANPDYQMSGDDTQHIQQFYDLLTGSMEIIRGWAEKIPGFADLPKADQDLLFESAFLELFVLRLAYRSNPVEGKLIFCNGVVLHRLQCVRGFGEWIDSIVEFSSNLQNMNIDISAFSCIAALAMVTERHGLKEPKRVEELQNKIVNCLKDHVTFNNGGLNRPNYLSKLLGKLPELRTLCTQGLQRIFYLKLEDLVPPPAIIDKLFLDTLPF
# Summary of the method: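 HepG2 cells transiently transfected with GAL4-UAS reporter units and chimeric NR-Gal4 constructs; chemical exposure 24 h. Reporter mRNA quantified by RT-PCR, fluorescent labelling and capillary electrophoresis; gain of signal fitted relative to DMSO baseline.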
# [6] = target: Transcriptional activator Myb (Homo sapiens) (UniProt P10242); experiment: ATG_Myb_CIS: Attagene CIS-FACTORIAL HepG2 Assay for human Myeloblastosis (Myb) Proto-Oncogene Transcription Factor (AID 2282986); details: HepG2 Attagene CIS-FACTORIAL Myb reporter transcription; actives raise or lower the signal
# Chain of Transcriptional activator Myb (Homo sapiens) (P10242 whole entry, looked up): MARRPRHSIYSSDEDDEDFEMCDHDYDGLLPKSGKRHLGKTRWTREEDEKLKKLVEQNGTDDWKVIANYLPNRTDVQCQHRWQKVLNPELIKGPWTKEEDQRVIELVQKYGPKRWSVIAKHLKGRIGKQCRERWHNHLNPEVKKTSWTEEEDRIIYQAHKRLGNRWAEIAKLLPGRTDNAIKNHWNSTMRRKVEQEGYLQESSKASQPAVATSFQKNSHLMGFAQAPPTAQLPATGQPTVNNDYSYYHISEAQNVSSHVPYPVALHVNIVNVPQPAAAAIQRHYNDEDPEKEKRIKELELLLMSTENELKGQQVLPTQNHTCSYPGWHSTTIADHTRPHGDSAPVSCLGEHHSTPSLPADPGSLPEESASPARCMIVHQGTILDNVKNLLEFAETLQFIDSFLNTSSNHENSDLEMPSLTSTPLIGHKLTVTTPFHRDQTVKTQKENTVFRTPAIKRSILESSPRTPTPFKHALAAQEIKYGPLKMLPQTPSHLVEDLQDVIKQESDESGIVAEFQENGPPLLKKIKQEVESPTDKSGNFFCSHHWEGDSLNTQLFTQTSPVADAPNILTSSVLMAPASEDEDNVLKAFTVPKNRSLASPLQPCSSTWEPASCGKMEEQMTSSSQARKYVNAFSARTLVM
# Summary of the method: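 Transiently transfected HepG2 cells carrying a multiplexed cis-promoter reporter set report endogenous Myb activity after 24 h compound exposure. Reporter mRNA is read by RT-PCR with capillary electrophoresis of fluorescent products, fitted bidirectionally against DMSO.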
# [7] = target: Nuclear respiratory factor 1 (Homo sapiens) (UniProt Q16656); experiment: ATG_NRF1_CIS: Attagene CIS-FACTORIAL HepG2 Assay for human Nuclear Respiratory Factor 1 (NRF1) Orphan Gene (AID 2282987); details: HepG2 NRF1 cis-element reporter, Attagene multiplex; actives raise or lower the signal
# Chain of Nuclear respiratory factor 1 (Homo sapiens) (Q16656 whole entry, looked up): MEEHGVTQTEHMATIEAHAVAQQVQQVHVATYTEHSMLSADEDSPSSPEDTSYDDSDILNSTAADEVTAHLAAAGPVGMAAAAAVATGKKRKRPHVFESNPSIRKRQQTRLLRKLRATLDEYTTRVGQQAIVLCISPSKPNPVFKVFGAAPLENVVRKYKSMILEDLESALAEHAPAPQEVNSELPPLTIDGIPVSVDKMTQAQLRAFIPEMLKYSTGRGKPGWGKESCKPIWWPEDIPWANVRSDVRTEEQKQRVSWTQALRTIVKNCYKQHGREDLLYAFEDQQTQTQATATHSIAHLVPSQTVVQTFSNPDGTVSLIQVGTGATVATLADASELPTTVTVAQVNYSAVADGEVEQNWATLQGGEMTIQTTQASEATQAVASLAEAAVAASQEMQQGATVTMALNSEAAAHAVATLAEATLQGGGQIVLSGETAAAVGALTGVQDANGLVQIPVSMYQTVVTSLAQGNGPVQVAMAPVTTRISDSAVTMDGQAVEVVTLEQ
# Summary of the method: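 HepG2 cells transiently transfected with multiple cis-regulated reporter units, exposed 24 h. Reporter mRNAs measured by RT-PCR, fluorescent labelling, HpaI digestion and capillary electrophoresis; bidirectional fitting against DMSO.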
# [8] = ATG_NFI_CIS: Attagene CIS-FACTORIAL HepG2 Assay for human Nuclear Factor I (NFI) (AID 2282989); details: HepG2 cis-regulatory reporter, NFI response element transcription; actives raise or lower the signal
# Summary of the method: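 Transient MRTU transfection of HepG2 → 24 h chemical dosing → total RNA, oligo(dT) RT → PCR, 6-FAM primer extension, HpaI cut → capillary electrophoresis. Endpoint fitted bidirectionally relative to DMSO.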
# [9] = target: Myc proto-oncogene protein (Homo sapiens) (UniProt P01106); experiment: ATG_Myc_CIS: Attagene CIS-FACTORIAL HepG2 Assay for human Myelocytomatosis (Myc) Proto-Oncogene Transcription Factor (AID 2282990); details: HepG2, Attagene cis-reporter transcription factor activity; actives raise or lower the signal
# Chain of Myc proto-oncogene protein (Homo sapiens) (P01106 whole entry, looked up): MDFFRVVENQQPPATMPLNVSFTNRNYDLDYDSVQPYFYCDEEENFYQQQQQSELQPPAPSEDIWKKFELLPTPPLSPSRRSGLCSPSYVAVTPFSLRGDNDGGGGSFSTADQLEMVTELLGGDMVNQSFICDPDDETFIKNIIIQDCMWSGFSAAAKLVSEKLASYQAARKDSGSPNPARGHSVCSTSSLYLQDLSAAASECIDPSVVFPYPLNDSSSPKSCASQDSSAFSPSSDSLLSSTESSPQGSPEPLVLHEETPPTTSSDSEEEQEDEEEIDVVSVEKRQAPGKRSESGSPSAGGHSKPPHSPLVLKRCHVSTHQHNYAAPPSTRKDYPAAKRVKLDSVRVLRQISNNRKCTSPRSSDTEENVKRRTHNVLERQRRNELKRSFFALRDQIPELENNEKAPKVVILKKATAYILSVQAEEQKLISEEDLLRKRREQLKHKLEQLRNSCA
# Summary of the method: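 Multiplexed cis-reporter transcription in HepG2 cells after 24 h chemical treatment. Reporter mRNA measured by RT-PCR and capillary electrophoresis fluorescence; activity fitted bidirectionally against DMSO control.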
# [10] = ATG_NRF2_ARE_CIS: Attagene CIS-FACTORIAL HepG2 Assay for human Nuclear Factor Erythroid 2 Related Factor 2 (NFR2) response to Antioxidant Response Elements (ARE) (AID 2282992); details: HepG2 Attagene ARE/NRF2 reporter, transcription factor activity; actives raise or lower the signal
# Summary of the method: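 Cis-factorial assay: transfected HepG2 reporter library, 24 h dosing, mRNA readout via RT-PCR/CE; DMSO-referenced bidirectional analysis.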
# [11] = ATG_Oct_MLP_CIS: Attagene CIS-FACTORIAL HepG2 Assay for human Octamer-Binding Transcription Factor (Oct) (AID 2282993); details: HepG2 Attagene cis-factorial Oct reporter, mRNA; actives raise or lower the signal
# Summary of the method: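 Transient MRTU transfection of HepG2 → 24 h compound treatment → RNA isolation, reverse transcription, PCR → 6-FAM primer extension, HpaI digest → capillary electrophoresis. Activity fitted both directions against DMSO.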
# [12] = target: Cellular tumor antigen p53 (Homo sapiens) (UniProt P04637); experiment: ATG_p53_CIS: Attagene CIS-FACTORIAL HepG2 Assay for human p53 Transcription Factor (AID 2282994); details: HepG2 p53 cis-element reporter, Attagene mRNA; actives raise or lower the signal
# Chain of Cellular tumor antigen p53 (Homo sapiens) (P04637 whole entry, looked up): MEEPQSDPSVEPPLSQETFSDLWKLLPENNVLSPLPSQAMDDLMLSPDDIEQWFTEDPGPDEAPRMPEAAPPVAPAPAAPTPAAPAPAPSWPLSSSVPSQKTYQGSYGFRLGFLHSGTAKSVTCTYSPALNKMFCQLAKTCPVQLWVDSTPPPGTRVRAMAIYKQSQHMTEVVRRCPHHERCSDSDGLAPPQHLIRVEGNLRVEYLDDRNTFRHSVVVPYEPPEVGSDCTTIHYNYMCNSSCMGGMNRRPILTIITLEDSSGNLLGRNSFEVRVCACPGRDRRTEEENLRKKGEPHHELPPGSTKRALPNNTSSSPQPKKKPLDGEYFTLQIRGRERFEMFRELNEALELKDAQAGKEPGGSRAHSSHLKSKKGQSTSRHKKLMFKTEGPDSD
# Summary of the method: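 Using HepG2 hepatoma cells carrying cis-acting multiplexed reporters, mRNA induction is detected after a 24 h exposure. Gain- and loss-of-signal responses are fitted relative to DMSO-treated cells.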
# [13] = target: Hepatocyte nuclear factor 4-alpha (Homo sapiens) (UniProt P41235); experiment: ATG_HNF4a_TRANS: Attagene TRANS-FACTORIAL HepG2 Assay for human Hepatocyte Nuclear Factor 4 alpha (HNF4a) (AID 2282982; active means hit-call score of the fitted dose curve at least 0.9, where 1 is the maximum); details: HepG2 HNF4a transactivation reporter, mRNA readout
# Chain of Hepatocyte nuclear factor 4-alpha (Homo sapiens) (P41235 whole entry, looked up, the tested form may be a part): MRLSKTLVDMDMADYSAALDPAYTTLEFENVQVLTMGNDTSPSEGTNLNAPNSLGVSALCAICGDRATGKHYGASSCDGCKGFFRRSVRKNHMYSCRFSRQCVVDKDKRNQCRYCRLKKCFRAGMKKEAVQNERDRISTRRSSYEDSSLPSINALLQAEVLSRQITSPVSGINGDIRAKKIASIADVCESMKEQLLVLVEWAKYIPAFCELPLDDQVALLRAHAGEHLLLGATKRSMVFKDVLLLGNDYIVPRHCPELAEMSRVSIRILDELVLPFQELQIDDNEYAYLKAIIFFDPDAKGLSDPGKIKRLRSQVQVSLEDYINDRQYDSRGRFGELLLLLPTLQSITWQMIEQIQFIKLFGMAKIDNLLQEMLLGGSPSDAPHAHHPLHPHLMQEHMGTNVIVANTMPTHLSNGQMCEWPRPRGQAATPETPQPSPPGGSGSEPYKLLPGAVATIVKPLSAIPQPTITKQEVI
# Summary of the method: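 HepG2 cells transiently transfected with multiplexed GAL4-UAS reporter units responsive to chimeric NR-GAL4 proteins; compound exposure 24 h. Reporter mRNA quantified by RT-PCR, 6-FAM labelling, HpaI digestion and capillary electrophoresis; gain of signal versus DMSO baseline.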
# [14] = ATG_NF_kB_CIS: Attagene CIS-FACTORIAL HepG2 Assay for human Nuclear Factor Kappa B (NF-kB) (AID 2282991); details: HepG2 Attagene cis-factorial NF-kB reporter mRNA; actives raise or lower the signal
# Summary of the method: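 HepG2 cells transfected with cis-promoter-driven reporter units, so endogenous transcription factor activity is measured. Reporter mRNA quantified 24 h after dosing by RT-PCR and capillary electrophoresis, with bidirectional fitting against DMSO.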
# [15] = target: Oxysterols receptor LXR-alpha (Homo sapiens) (UniProt Q13133); experiment: ATG_LXRa_TRANS: Attagene TRANS-FACTORIAL HepG2 Assay for human Liver X Receptor alpha (LXRa) (AID 2282980; active means hit-call score of the fitted dose curve at least 0.9, where 1 is the maximum); details: HepG2 Attagene TRANS reporter, LXRa transactivation
# Chain of Oxysterols receptor LXR-alpha (Homo sapiens) (Q13133 whole entry, looked up, the tested form may be a part): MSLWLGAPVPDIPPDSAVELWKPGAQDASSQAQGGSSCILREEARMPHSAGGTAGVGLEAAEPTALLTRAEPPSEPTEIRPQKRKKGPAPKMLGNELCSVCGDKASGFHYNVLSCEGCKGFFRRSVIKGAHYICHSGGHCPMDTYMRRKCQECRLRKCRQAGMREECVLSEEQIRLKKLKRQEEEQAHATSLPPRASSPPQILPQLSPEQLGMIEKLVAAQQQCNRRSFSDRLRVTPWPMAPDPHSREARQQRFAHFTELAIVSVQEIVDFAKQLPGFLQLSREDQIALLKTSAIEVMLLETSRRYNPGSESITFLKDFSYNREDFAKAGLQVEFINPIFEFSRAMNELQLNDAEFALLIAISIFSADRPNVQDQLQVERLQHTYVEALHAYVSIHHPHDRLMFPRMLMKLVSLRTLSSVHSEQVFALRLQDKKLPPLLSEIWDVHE
# Summary of the method: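 Transfect HepG2 with GAL4-UAS multiplex reporter constructs (TRANS format, chimeric receptor-GAL4); treat 24 h; extract RNA, reverse-transcribe, PCR-amplify, FAM-label, HpaI-digest; resolve fragments by capillary electrophoresis. Upward response vs DMSO.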
structure (smiles),measurement,setting,value
O=C1CCCCCN1SSN1CCCCCC1=O,outcome,[1],inactive
same,outcome,[2],inactive
same,outcome,[3],inactive
same,outcome,[4],inactive
same,outcome,[5],inactive
same,outcome,[6],inactive
same,outcome,[7],inactive
same,AC50,[8],153 µM (active)
same,outcome,[9],inactive
same,AC50,[10],42.9 µM (active)
same,outcome,[11],inactive
same,outcome,[12],inactive
O=C(C(Cl)Cl)N1CCOC12CCCCC2,outcome,[1],inactive
same,outcome,[2],inactive
same,outcome,[13],inactive
same,outcome,[4],inactive
same,outcome,[6],inactive
same,outcome,[7],inactive
same,outcome,[8],inactive
same,AC50,[9],8.87 µM (active)
same,outcome,[14],inactive
same,AC50,[10],7.52 µM (active)
same,outcome,[11],inactive
same,outcome,[12],inactive
CCOC(=O)CC,outcome,[1],inactive
same,outcome,[2],inactive
same,outcome,[13],inactive
same,outcome,[3],inactive
same,outcome,[4],inactive
same,outcome,[5],inactive
same,outcome,[6],inactive
same,outcome,[7],inactive
same,outcome,[8],inactive
same,outcome,[9],inactive
same,outcome,[11],inactive
Cc1oncc1C(=O)Nc1ccc(C(F)(F)F)cc1,outcome,[1],inactive
same,outcome,[2],inactive
same,outcome,[13],inactive
same,outcome,[3],inactive
same,outcome,[4],inactive
same,outcome,[5],inactive
same,outcome,[6],inactive
same,outcome,[8],inactive
same,outcome,[9],inactive
same,outcome,[14],inactive
same,outcome,[11],inactive
CCCCCCC(O)CO (configuration not stated),outcome,[1],inactive
same,outcome,[15],inactive
same,outcome,[13],inactive
same,outcome,[3],inactive
same,outcome,[5],inactive
same,outcome,[6],inactive
same,outcome,[7],inactive
same,outcome,[8],inactive
same,outcome,[9],inactive
same,outcome,[10],inactive
same,outcome,[11],inactive
CC(C)(C)C(=O)C=Cc1ccc(Cl)cc1,outcome,[1],inactive
same,AC50,[15],26.1 µM (active)
same,outcome,[2],inactive
same,outcome,[4],inactive
same,outcome,[5],inactive
same,outcome,[6],inactive
same,outcome,[7],inactive
same,AC50,[8],48.8 µM (active)
same,outcome,[9],inactive
same,outcome,[14],inactive
same,outcome,[10],inactive
same,AC50,[11],26.3 µM (active)
same,AC50,[12],59 µM (active)
C[Si](C)(C)O[Si](O)(O)O,outcome,[1],inactive
same,outcome,[15],inactive
same,outcome,[3],inactive
same,outcome,[5],inactive
same,outcome,[6],inactive
same,outcome,[7],inactive
same,outcome,[8],inactive
same,outcome,[9],inactive
same,outcome,[11],inactive
O=c1n(CCO)c(=O)n(CCO)c(=O)n1CCO,outcome,[1],inactive
same,outcome,[15],inactive
same,outcome,[13],inactive
same,outcome,[4],inactive
same,outcome,[6],inactive
same,outcome,[7],inactive
same,outcome,[8],inactive
same,outcome,[9],inactive
same,outcome,[14],inactive
same,outcome,[10],inactive
same,outcome,[12],inactive
CC(C)(C)c1ccc(OC(=O)c2ccccc2O)cc1,outcome,[1],inactive
same,outcome,[2],inactive
same,outcome,[13],inactive
same,outcome,[3],inactive
same,outcome,[5],inactive
same,outcome,[6],inactive
same,outcome,[7],inactive
same,outcome,[8],inactive
same,outcome,[9],inactive
same,outcome,[14],inactive
same,outcome,[10],inactive
same,outcome,[11],inactive
same,outcome,[12],inactive
CCOC(F)(F)C(F)(F)C(F)(F)C(F)(F)F,outcome,[1],inactive
same,outcome,[15],inactive
same,outcome,[3],inactive
same,outcome,[4],inactive
same,outcome,[5],inactive
same,outcome,[6],inactive
same,outcome,[7],inactive
same,outcome,[8],inactive
same,outcome,[9],inactive
same,outcome,[14],inactive
same,outcome,[10],inactive
same,outcome,[11],inactive
same,outcome,[12],inactive
O=C1c2cccc(O)c2C(=O)c2c(O)cc(CO)cc21,outcome,[1],inactive
same,outcome,[15],inactive
same,outcome,[5],inactive
same,outcome,[6],inactive
same,outcome,[7],inactive
same,outcome,[8],inactive
same,outcome,[9],inactive
same,AC50,[10],6.09 µM (active)
same,outcome,[11],inactive
same,outcome,[12],inactive
CC(=O)Oc1ccc(C(C)=O)cc1,outcome,[1],inactive
same,outcome,[2],inactive
same,outcome,[4],inactive
same,outcome,[5],inactive
same,outcome,[6],inactive
same,outcome,[7],inactive
same,outcome,[8],inactive
same,outcome,[9],inactive
same,outcome,[10],inactive
same,outcome,[11],inactive
same,outcome,[12],inactive
